# Data taken from PubChem BioAssay (EPA / NIEHS).
# Active and inactive are the calls of the source. How the source made its calls: active means hit-call score of the fitted dose curve at least 0.9, where 1 is the maximum; inactive means score below 0.9.
# Experiments:
# Settings in all cases: mRNA level, 48 h; actives raise or lower the signal
# [1] = read-out: ATP-citrate lyase (ACLY), ACLY (gene 47); assay: LTEA_HepaRG_ACLY: Life Technologies and Expression Analysis (LTEA) Assay for ATP-citrate lyase (ACLY) using HepaRG (AID 2283466)
# In short: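 qRT-PCR readout of ACLY transcript after 48 h chemical treatment of HepaRG cells; expression normalized to three housekeeping genes. Eight-point half-log series, highest 100 uM, 0.5% DMSO vehicle. Gain or loss fitted against DMSO baseline.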
# [2] = read-out: Peroxisomal acyl-coenzyme A oxidase 1 (ACOX1) gene, ACOX1 (gene 51); assay: LTEA_HepaRG_ACOX1: Life Technologies and Expression Analysis (LTEA) Assay for Peroxisomal acyl-coenzyme A oxidase 1 (ACOX1) gene using HepaRG (AID 2283467)
# In short: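 HepaRG, 48 h chemical exposure, 8-pt half-log series from 100 uM top, 0.5% DMSO vehicle, duplicates. Readout: ACOX1 mRNA by Fluidigm qRT-PCR, housekeeping-normalized; bidirectional fit vs DMSO baseline.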
# [3] = read-out: Alkaline Phosphatase, Placental (ALPP) gene, ALPP (gene 250); assay: LTEA_HepaRG_ALPP: Life Technologies and Expression Analysis (LTEA) Assay for Alkaline Phosphatase, Placental (ALPP) gene using HepaRG (AID 2283468);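 on AC50: differentiated human HepaRG liver cells in serum-free induction medium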
# In short: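 Expression of ALPP was quantified by qRT-PCR against three housekeeping genes in human HepaRG cultures treated for 48 h with an eight-point concentration series up to 100 uM. Activity in either direction was fitted relative to 0.5% DMSO.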
# [4] = read-out: Bcl-2 (BAD) gene, BAD (gene 572); assay: LTEA_HepaRG_BAD: Life Technologies and Expression Analysis (LTEA) Assay for Bcl-2 (BAD) gene using HepaRG (AID 2283469)
# In short: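 HepaRG, 48 h exposure, 8-pt half-log curve from 100 uM in 0.5% DMSO, duplicates. Readout: TaqMan qRT-PCR for BAD mRNA, housekeeping-normalised (ACTB/GAPDH/POLR2A); gain or loss fitted against DMSO baseline.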
# [5] = read-out: Bcl-2 (BAX) gene, BAX (gene 581); assay: LTEA_HepaRG_BAX: Life Technologies and Expression Analysis (LTEA) Assay for Bcl-2 (BAX) gene using HepaRG (AID 2283470)
# In short: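 Human HepaRG cells treated in duplicate for 48 h across eight concentrations (max 100 uM, 0.5% DMSO); BAX expression measured by qRT-PCR.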
# [6] = read-out: adenosine kinase (ADK) gene, ADK (gene 132); assay: LTEA_HepaRG_ADK: Life Technologies and Expression Analysis (LTEA) Assay for adenosine kinase (ADK) gene using HepaRG (AID 2283471)
# In short: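 Read-out is ADK transcript level measured by qRT-PCR and normalised to three housekeeping genes. Cells are human HepaRG, dosed for 48 h at up to 100 uM in 0.5% DMSO. Gain or loss of signal is fitted against DMSO controls.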
# [7] = read-out: Alpha-fetoprotein (AFP) gene, AFP (gene 174); assay: LTEA_HepaRG_AFP: Life Technologies and Expression Analysis (LTEA) Assay for Alpha-fetoprotein (AFP) gene using HepaRG (AID 2283472)
# In short: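 Measures AFP mRNA change in HepaRG after 48 h chemical exposure (8 half-log concentrations, highest 100 uM, 0.5% DMSO). Fold change relative to DMSO, fitted in both directions.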
# [8] = read-out: BCL2L11 (gene 10018); assay: LTEA_HepaRG_BCL2L11: Life Technologies and Expression Analysis (LTEA) Assay for Bcl-2 (BCL2L11) gene using HepaRG (AID 2283473)
# In short: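 Cells were plated, cultured 48 h, switched to serum-free induction medium, then dosed in duplicate for 48 h at eight half-log concentrations up to 100 uM. Lysates underwent RNA isolation and TaqMan qRT-PCR; gain or loss versus DMSO was fitted.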
# [9] = read-out: Apolipoprotein A-V (APOA5) gene, APOA5 (gene 116519); assay: LTEA_HepaRG_APOA5: Life Technologies and Expression Analysis (LTEA) Assay for Apolipoprotein A-V (APOA5) gene using HepaRG (AID 2283474)
# In short: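 Human liver HepaRG cells are treated 48 h with test chemicals (100 uM top, half-log dilutions, 0.5% DMSO). APOA5 mRNA induction or loss is measured by qRT-PCR relative to vehicle.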
# [10] = read-out: Apoptosis regulator Bcl-2 (Homo sapiens) (UniProt P10415); assay: LTEA_HepaRG_BCL2: Life Technologies and Expression Analysis (LTEA) Assay for Bcl-2 gene using HepaRG (AID 2283475)
# In short: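 Each chemical was tested in duplicate on HepaRG cultures held in serum-free induction medium for 48 h, highest concentration 100 uM with half-log dilutions. Transcript levels came from multiplexed qRT-PCR, normalised to housekeeping genes; activity was scored in either direction relative to DMSO.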
# [11] = read-out: Bcl-2 (BID) gene, BID (gene 637); assay: LTEA_HepaRG_BID: Life Technologies and Expression Analysis (LTEA) Assay for Bcl-2 (BID) gene using HepaRG (AID 2283476)
# In short: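 Assay used HepaRG hepatic cells treated 48 h in serum-free medium with half-log dilutions from 100 uM. Endpoint: BID mRNA, qRT-PCR, normalized to ACTB/GAPDH/POLR2A.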
# [12] = read-out: Caspase-3 (Homo sapiens) (UniProt P42574); assay: LTEA_HepaRG_CASP3: Life Technologies and Expression Analysis (LTEA) Assay for cysteine-aspartic acid protease (CASP3) using HepaRG (AID 2283477)
# In short: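 In HepaRG liver cells dosed for 48 h at up to 100 uM (eight-point, duplicate), CASP3 expression changes are scored by qRT-PCR. Activity is fitted in both directions with 0.5% DMSO as baseline.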
# [13] = read-out: Cytochrome P450 (CYP24A1), CYP24A1 (gene 1591); assay: LTEA_HepaRG_CYP24A1: Life Technologies and Expression Analysis (LTEA) Assay for Cytochrome P450 (CYP24A1) using HepaRG (AID 2283478)
# In short: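 Human liver HepaRG cultures receive each chemical for 48 h across an eight-point half-log series topping at 100 uM in 0.5% DMSO. Induction or suppression of CYP24A1 mRNA is scored relative to vehicle after housekeeping-gene normalization.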
# [14] = read-out: Cytochrome P450 (CYP1A2), CYP1A2 (gene 1544); assay: LTEA_HepaRG_CYP1A2: Life Technologies and Expression Analysis (LTEA) Assay for Cytochrome P450 (CYP1A2) using HepaRG (AID 2283479)
# In short: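 Assesses CYP1A2 mRNA in human HepaRG liver cells after 48 h chemical exposure at up to 100 uM. Values come from qRT-PCR with bidirectional curve fitting relative to DMSO.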
# [15] = read-out: cysteine-aspartic acid protease (CASP8), CASP8 (gene 841); assay: LTEA_HepaRG_CASP8: Life Technologies and Expression Analysis (LTEA) Assay for cysteine-aspartic acid protease (CASP8) using HepaRG (AID 2283480)
# In short: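 qRT-PCR readout of CASP8 mRNA, normalized to three housekeeping genes, after 48 h chemical exposure of HepaRG cells; 8-point half-log series, top 100 uM, 0.5% DMSO vehicle. Bidirectional curve fitting against DMSO baseline.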
# [16] = read-out: Cytochrome P450 (CYP2B6), CYP2B6 (gene 1555); assay: LTEA_HepaRG_CYP2B6: Life Technologies and Expression Analysis (LTEA) Assay for Cytochrome P450 (CYP2B6) using HepaRG (AID 2283481)
# In short: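 Using 48 h treatment of HepaRG cells in serum-free induction medium, concentrations spanned half-log steps from 100 uM in 0.5% DMSO vehicle. CYP2B6 mRNA induction or loss is scored by qRT-PCR against DMSO.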
# [17] = read-out: Cytochrome P450 2C19 (Homo sapiens) (UniProt P33261); assay: LTEA_HepaRG_CYP2C19: Life Technologies and Expression Analysis (LTEA) Assay for CYP2C19 using HepaRG (AID 2283482)
# In short: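 Human HepaRG liver cells received test chemicals for 48 h (highest 100 uM, half-log dilutions in 0.5% DMSO). CYP2C19 mRNA induction or loss is read by multiplexed qRT-PCR and fitted in both directions versus vehicle.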
# [18] = read-out: CYP2C9 (gene 1559); assay: LTEA_HepaRG_CYP2C9: Life Technologies and Expression Analysis (LTEA) Assay for CYP2C9 using HepaRG (AID 2283484)
# In short: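 HepaRG, 48 h dosing, 8-pt half-log series, top 100 uM, 0.5% DMSO vehicle. Read-out: CYP2C9 transcript by TaqMan qRT-PCR, housekeeping-normalized (ACTB/GAPDH/POLR2A). Gain or loss fitted vs DMSO baseline.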
# [19] = read-out: CYP2E1 (gene 1571); assay: LTEA_HepaRG_CYP2E1: Life Technologies and Expression Analysis (LTEA) Assay for CYP2E1 using HepaRG (AID 2283485)
# In short: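 Assay uses 48 h exposure of HepaRG hepatic cells, eight concentrations to 100 uM. Expression of CYP2E1 is quantified by TaqMan qRT-PCR with ACTB, GAPDH and POLR2A normalization; curves fitted in both directions relative to vehicle.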
# Sequence of Caspase-3 (Homo sapiens) (P42574 whole entry, looked up): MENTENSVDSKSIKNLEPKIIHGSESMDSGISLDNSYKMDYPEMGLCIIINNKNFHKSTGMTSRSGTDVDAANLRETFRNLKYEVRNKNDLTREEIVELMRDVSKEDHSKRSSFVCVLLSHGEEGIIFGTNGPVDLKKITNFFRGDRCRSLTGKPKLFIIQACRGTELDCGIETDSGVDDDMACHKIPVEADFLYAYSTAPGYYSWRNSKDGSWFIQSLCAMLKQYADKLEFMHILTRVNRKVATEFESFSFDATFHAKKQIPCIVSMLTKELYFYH
# Sequence of Cytochrome P450 2C19 (Homo sapiens) (P33261 whole entry, looked up): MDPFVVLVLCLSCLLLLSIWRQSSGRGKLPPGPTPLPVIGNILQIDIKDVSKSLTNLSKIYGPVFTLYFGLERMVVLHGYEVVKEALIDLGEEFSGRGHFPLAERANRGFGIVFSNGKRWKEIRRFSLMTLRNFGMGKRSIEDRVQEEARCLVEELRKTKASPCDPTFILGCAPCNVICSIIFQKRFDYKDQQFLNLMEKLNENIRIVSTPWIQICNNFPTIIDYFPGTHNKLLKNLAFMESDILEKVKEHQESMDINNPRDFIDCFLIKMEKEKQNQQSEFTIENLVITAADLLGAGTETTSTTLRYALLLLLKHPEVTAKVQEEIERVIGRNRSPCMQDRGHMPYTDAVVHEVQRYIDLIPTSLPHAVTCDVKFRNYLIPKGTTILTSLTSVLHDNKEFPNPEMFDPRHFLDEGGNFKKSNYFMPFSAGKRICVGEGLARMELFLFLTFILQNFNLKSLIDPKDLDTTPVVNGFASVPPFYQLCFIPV
# Sequence of Apoptosis regulator Bcl-2 (Homo sapiens) (P10415 whole entry, looked up): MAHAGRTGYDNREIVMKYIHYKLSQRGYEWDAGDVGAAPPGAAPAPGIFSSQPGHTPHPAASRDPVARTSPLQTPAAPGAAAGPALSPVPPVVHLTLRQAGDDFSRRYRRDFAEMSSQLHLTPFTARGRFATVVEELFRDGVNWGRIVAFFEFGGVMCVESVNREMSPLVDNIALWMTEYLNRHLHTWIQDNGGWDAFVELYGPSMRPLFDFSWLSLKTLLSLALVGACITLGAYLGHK
smiles,measurement,setting,value
O=C(O)C(F)(F)C(F)(F)C(F)(F)C(F)(F)C(F)(F)C(F)(F)C(F)(F)C(F)(F)C(F)(F)F,AC50,[1],76.5 µM (active)
same,AC50,[2],78.4 µM (active)
same,AC50,[3],68.1 µM (active)
same,outcome,[4],inactive
same,AC50,[5],12.6 µM (active)
same,AC50,[6],81.1 µM (active)
same,AC50,[7],23 µM (active)
same,AC50,[8],12.1 µM (active)
same,AC50,[9],30.8 µM (active)
same,outcome,[10],inactive
same,AC50,[11],90.6 µM (active)
same,AC50,[12],82.5 µM (active)
same,outcome,[13],inactive
same,AC50,[14],22.2 µM (active)
same,AC50,[15],86 µM (active)
same,AC50,[16],80.1 µM (active)
same,AC50,[17],81.1 µM (active)
same,AC50,[18],74.2 µM (active)
same,AC50,[19],25.4 µM (active)
CC#Cc1cc(C)nc(Nc2ccccc2)n1,outcome,[1],inactive
same,outcome,[2],inactive
same,AC50,[3],50 µM (active)
same,outcome,[4],inactive
same,outcome,[5],inactive
same,outcome,[6],inactive
same,AC50,[7],26.4 µM (active)
same,AC50,[8],13 µM (active)
same,outcome,[9],inactive
same,outcome,[10],inactive
same,outcome,[11],inactive
same,outcome,[12],inactive
same,outcome,[13],inactive
same,AC50,[14],7.61 µM (active)
same,outcome,[15],inactive
same,AC50,[16],10.3 µM (active)
same,AC50,[17],24.9 µM (active)
same,AC50,[18],19.8 µM (active)
same,AC50,[19],13.6 µM (active)
COS(=O)(=O)OC,outcome,[1],inactive
same,outcome,[2],inactive
same,outcome,[3],inactive
same,outcome,[4],inactive
same,outcome,[5],inactive
same,outcome,[6],inactive
same,outcome,[7],inactive
same,outcome,[8],inactive
same,outcome,[9],inactive
same,outcome,[10],inactive
same,outcome,[11],inactive
same,outcome,[12],inactive
same,outcome,[13],inactive
same,AC50,[14],31 µM (active)
same,outcome,[15],inactive
same,outcome,[16],inactive
same,outcome,[17],inactive
same,outcome,[18],inactive
same,outcome,[19],inactive
